18 compounds from PubChem BioAssay AID1479144 (National Center for Advancing Translational Sciences (NCATS), 2020) can be followed below.

Inconclusive results are not listed. A call without a number means that no potency is given here. Values without a mark were called inactive. Activity calls are given as the source filed them. Calls follow the shape of the full dose curve.

A short description of this assay: Confirmatory qHTS for Vero E6 cytotoxicity: counterscreen for inhibitors of SARS-S pseudo-typed particle cell entry. The settings on record: cell viability; series mostly up to 57.1 µM. (In general: qHTS replaces the single test concentration by a dilution series.)
Consider `COc1cc2nccc(Oc3ccc(NC(=O)NC4CC4)c(Cl)c3)c2cc1C(N)=O`, for which the Potency result was “inactive”.
Consider `O=C(O)c1cc(O)c2c(c1)[C@H]([C@H]1c3cc(C(=O)O)cc(O)c3C(=O)c3c(O[C@@H]4O[C@H](CO)[C@@H](O)[C@H](O)[C@H]4O)cccc31)c1cccc(O[C@@H]3O[C@H](CO)[C@@H](O)[C@H](O)[C@H]3O)c1C2=O`, for which the Potency entry was “inactive”.
Consider `COc1c(OCCCN2CCOCC2)ccc2c3n(c(=NC(=O)c4cnc(N)nc4)nc12)CCN3`, for which the activity change, negative = cytotoxicity was -8.49% [at 11.2 µM].
Consider `CCCCCCCCCCCCOCCOCCOCCOCCOCCOCCOCCOCCOCCO`, for which the Potency result was “inactive”.
Turning to `O=C(Nc1ccc([N+](=O)[O-])cc1Cl)c1cc(Cl)ccc1O`, the Potency is 0.857 µM (active).
On to `CN(C)CCOC(c1ccccc1)c1ccc(Br)cc1` (stereo not drawn), for which the Potency result is “inactive”.
Consider `COc1cc(NS(C)(=O)=O)ccc1Nc1c2ccccc2nc2ccccc12`, for which the Potency is 12.1 µM (active).
With `CN1CC[C@H](CN2c3ccccc3Sc3ccccc32)C1`, the Potency entry was “inactive”.
The same measure, in the same setting: in the case of `O=c1ccc2ccccc2o1` it was “inactive”; in that of `O=c1[nH]c(=O)n([C@H]2C[C@H](O)[C@@H](CO)O2)cc1C(F)(F)F`, “inactive”; in that of `CC(C)(C)NC(=O)[C@H]1CC[C@H]2[C@@H]3CC[C@H]4NC(=O)C=C[C@]4(C)[C@H]3CC[C@]12C`, “inactive”.
As to `N=C(N)c1ccc(OCCCCCOc2ccc(C(=N)N)cc2)cc1`, the Potency was 21.5 µM (active).
Take `CCCCCCCCCCCC[n+]1ccc2ccccc2c1`: the Potency is 3.83 µM (active).
The same measure, in the same setting: for `C=CC(=O)Nc1cc(Nc2nccc(-c3cn(C)c4ccccc34)n2)c(OC)cc1N(C)CCN(C)C` the value was 13.6 µM (active); for `CN(C)CCC=C1c2ccccc2C(C)(C)c2ccccc21`, “inactive”; for `CN1CCCCC1CCN1c2ccccc2Sc2ccc(S(C)=O)cc21` (stereo not drawn), “inactive”.
On to `CC(=O)Oc1ccccc1C(=O)Nc1ncc([N+](=O)[O-])s1`, for which the Potency was 9.61 µM (active).
Consider `COc1ccc(Cc2nccc3cc(OC)c(OC)cc23)cc1OC`, for which the Potency result was “inactive”.
